Test results as given in the supplement of paper PMC6555819.

Assays:
Experiment in all cases: PBM binding z-score (relative to random genomic background probes); higher = stronger binding; sequences stand for … in GC…GCGATTGACAGCGTAGAATGAAGG
[1] = tested on: PPARg:RXRa DBDmut IVT, anti-RXR (DBD mutation: RXRa K156A/R161A, NR concentration 270 nM, RXRa partner concentration 90 nM)
Outline: (§1)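 Binding z-scores were set against random background probes. The data came from custom Agilent 4×180K protein-binding microarrays carrying double-stranded probes with 34-nt variable regions, incubated 1 h with ligand-free nuclear receptor dimers. Partner-specific antibodies detected binding, and scanned fluorescence was regression-normalized.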

[2] = tested on: PPARg:RXRa IVT, anti-PPARg (NR concentration 270 nM, RXRa partner concentration 90 nM)
Outline: as §1

[3] = tested on: PPARg DBDmut:RXRa IVT, anti-PPARg (DBD mutation: PPARg1 K132A/R137A, NR concentration 270 nM, RXRa partner concentration 90 nM)
Outline: as §1

[4] = tested on: PPARg DBDmut IVT, anti-PPARg (DBD mutation: PPARg1 K132A/R137A, NR concentration 270 nM)
Outline: as §1

[5] = tested on: PPARg homodimer (NR concentration 180 nM)
Outline: as §1

[6] = tested on: PXR:RXRa (NR concentration 270 nM, RXRa partner concentration 90 nM)
Outline: as §1

[7] = tested on: PXR homodimer (NR concentration 270 nM)
Outline: as §1

[8] = tested on: RARa:RXR (NR concentration 270 nM, RXRa partner concentration 90 nM)
Outline: as §1

[9] = tested on: RARa homodimer (NR concentration 270 nM)
Outline: as §1

[10] = tested on: RARb:RXRa (NR concentration 270 nM, RXRa partner concentration 90 nM)
Outline: as §1

| Sequence | PBM binding z-score [1] | PBM binding z-score [2] | PBM binding z-score [3] | PBM binding z-score [4] | PBM binding z-score [5] | PBM binding z-score [6] | PBM binding z-score [7] | PBM binding z-score [8] | PBM binding z-score [9] | PBM binding z-score [10] |
| --- | --- | --- | --- | --- | --- | --- | --- | --- | --- | --- |
| TCGCGTAGGTTAGTCGGGGCATTCAGCCAACATA | 0.798 | 0.382 | -0.631 | -0.248 | -0.58 | 0.226 | -0.158 | 0.335 | -0.333 | 0.559 |
| CGGACTAGGTCAGAACAGGACAGTGAAGGATGAT | 6.67 | 6.53 | 3.25 | 1.13 | 1.57 | 0.748 | 0.281 | 0.846 | 0.0596 | 2.68 |
| TCTTGTAGATTAAAGGTTAAGAAAGCCGAAGCCT | 1.85 | 2.24 | 0.866 | 0.455 | 1.17 | 1.13 | 0.203 | 2.09 | 1.4 | 1.53 |
| ATAAGTAGGTTAAGGGTCATTCAGGTTGGTTCGC | 7.68 | 7.64 | 2.34 | 2.31 | 5.84 | 5.44 | 4.03 | 6.12 | 3 | 3.75 |
| GCTGCTAGGTGAACTGATGGTCAGCTAAAGCTCG | 3.85 | 2.6 | -0.641 | -1.06 | -0.326 | -0.0218 | -0.684 | 0.388 | -1.4 | 0.944 |
| CGTCCGAGGTCAGAGAGGTCAGTGAATGCCGAGT | 3.24 | 4.09 | -0.171 | -0.203 | 4.74 | 6.53 | 12.4 | 5.71 | 0.718 | 5.23 |
| TCTAGCAGTCCAGAGGGTCACTCAAGAGGTACGG | 0.669 | 0.15 | -0.632 | -0.476 | 0.412 | 1.67 | -0.406 | 2.48 | 0.0783 | 2.07 |
| CCGACTGGGGCAAAAAGGTTACCATACCATCCGG | 2.47 | 2.82 | -0.595 | -1.12 | 0.536 | 1.1 | -0.0306 | 1.87 | 0.158 | 2.05 |
| CGAACTAGGTCATAACAGGACAGTGAAGGATGAT | 7.75 | 8.05 | 5.21 | 4.58 | 2.38 | 2.04 | 0.386 | 2.3 | 0.47 | 3.38 |
| ACTATCAGTTGAGACGAGGGCAACCGATAGGTTG | -0.519 | 0.218 | -0.42 | -0.235 | 0.148 | 1.44 | -0.0291 | 0.7 | -0.128 | 0.903 |
| AGGATGAGGTTACCAAAGATCAGGGAAACGCTTG | 0.68 | 1.09 | 0.557 | 0.461 | 1.12 | 1.47 | 0.27 | 2.02 | 0.36 | 2.12 |
| TCTGGTAGATCAAGCAGGTTAAGAAAGCCTGAGT | 1.17 | -0.178 | -0.408 | -0.683 | -0.462 | 0.159 | 0.156 | 0.213 | -0.519 | -0.0969 |
| CCGACTGGGGCAAAGGTTACCAAACTCAGTACGA | 4.42 | 6.14 | -0.923 | -0.533 | 1.38 | 2.51 | -0.494 | 4.11 | 0.0196 | 2.52 |
| CGTCCAAGGTCAGCAGGCCAGTGAAAGCGACGTG | 2.35 | 2.56 | -0.196 | -0.403 | 1.55 | 2.26 | -0.0334 | 3.14 | 0.266 | 5.01 |
| CGTCAAAGTTAAACTAAGGTAACGTAAAGCACGC | 0.269 | 0.719 | 0.529 | 0.672 | 0.0557 | 0.525 | 0.364 | 1.08 | 0.284 | 0.845 |
| TCTGCTAGGTCAACGATGCTCAGCTAATCTGCTA | 4 | 3.88 | 0.146 | -0.121 | -0.00894 | 0.886 | -1.03 | 1.69 | -0.557 | 3.82 |
| ATATGTGGGTTAAGGGTCATTCAGGTTGGTTCGC | 7.01 | 7.51 | 2.4 | 2.39 | 3.88 | 5.53 | 3.93 | 6.07 | 3.29 | 3.59 |
| ATATGTAGGTTAAGTGTCATTCAGGTTGGTTCGC | 7.37 | 7.34 | 2.11 | 2.12 | 1.85 | 1.87 | 0.52 | 2.1 | 1.63 | 1.99 |
| CAAACTAGGTCCCAGAGGTCAAAGTCCGTGCGTA | 4.19 | 4.68 | 1.03 | 0.477 | 2.64 | 5.55 | 2.66 | 5.68 | 1.33 | 3.8 |

| Sequence | PBM binding z-score [1] | PBM binding z-score [2] | PBM binding z-score [3] | PBM binding z-score [4] | PBM binding z-score [5] | PBM binding z-score [6] | PBM binding z-score [7] | PBM binding z-score [8] | PBM binding z-score [9] | PBM binding z-score [10] |
| --- | --- | --- | --- | --- | --- | --- | --- | --- | --- | --- |
| CCTGCTAGGTCAATGGTTAGCTAAAGCAGCTCGC | 4.4 | 3.57 | -0.722 | -1.05 | 0.942 | 0.745 | -0.456 | 1.29 | -0.0432 | 3.74 |
| GCGACTGGGGCAAAGCAGGTTACCTTAAGGTTGG | 4.98 | 3.47 | -0.487 | -1.22 | -0.599 | 0.288 | -0.563 | 0.523 | -0.791 | 0.877 |
| CGAACTAGGTCATCGACAGGACAGTGAATAGTAA | 8.14 | 8.42 | 4.29 | 4.27 | 2.79 | 1.76 | 0.984 | 2.53 | 2.3 | 3.88 |
| CTACCATGGTGAACAAGGTCGTTGATTACTATTC | 0.666 | 0.434 | 0.343 | 0.226 | 0.387 | 1.56 | 0.655 | 1.43 | 0.262 | 0.627 |
| ACAGACAGGTCATGAAGGTAACTCAGGCTATCAT | 1.59 | 2.7 | 1.81 | 1.12 | 1.73 | 2.95 | 0.934 | 3.74 | 0.881 | 3.9 |
| ATCTCTAGGTTACAAGTTCAGTGAAAGAGAGGAC | 4.27 | 4.41 | 1.99 | 3.28 | 2.22 | 2.38 | 2.41 | 2.03 | 1.88 | 2.69 |
| TCGTATAGGTAATACAGGTGAAAGTCGGCATCTA | 2.32 | 2.24 | 0.787 | 1.03 | 0.975 | 0.742 | 0.293 | 0.746 | 1.16 | 0.691 |
| CCTAGCAGGCCAATCTCGGTCACTCAAGGCTTGA | 1.96 | 1.29 | -0.633 | -1.57 | 0.0271 | -0.17 | -0.412 | 0.0359 | -0.713 | 1.34 |
| ATCGAAAGGTCGAGGTGGGTATAGAGAAAGGGAA | 0.271 | 1.55 | 0.846 | 1.16 | 2.17 | 2.99 | 0.988 | 3.5 | 1.9 | 4.34 |
| CCTAGCATGCCAATCTGGGTCACTCAAGGCTTGA | 3.67 | 4.84 | 0.133 | -0.458 | 0.737 | 0.913 | -0.249 | 1.65 | -0.219 | 1.16 |
| GGAACGAGGGCAATGTTGATAGCATCTGTCGACG | 3.67 | 2.77 | 0.286 | -0.167 | 0.467 | 0.63 | 0.108 | 0.572 | -0.191 | 2.13 |
| CGTTCAAGGTCAATGCTAGGTCAGTGAAAGCATT | 4.31 | 4.8 | 0.872 | 0.0991 | 7.93 | 5.3 | 1.78 | 6.62 | 2.61 | 5.22 |
| AGAATGAGGTTATTAAGATCTGGGAATTGCGGTC | 3.21 | 1.94 | 0.564 | 0.21 | 0.467 | 1.16 | 0.379 | 1.66 | -0.145 | 1.29 |
| ACTATTAGTTGAGACGAGGGCAACAGATAGGTTG | 0.565 | 0.556 | 0.565 | 1.23 | 0.704 | 1.13 | 0.384 | 0.971 | 0.692 | 0.75 |
| TCTATTAGTTGAAGGGCAACCAACGAGTCCGTTT | 2.05 | 0.417 | 0.246 | 1.16 | 0.593 | 0.786 | 0.837 | 0.718 | 1.55 | 1.46 |
| CGAACGAGGGCATGAGTAGATAGCAAATGCCGAT | 2.5 | 2.07 | -0.283 | 0.0377 | 0.101 | 0.0706 | -0.112 | 0.0192 | -0.164 | 1.85 |
| GATACAGGGTCTGCTAGAGGCCAGAGTATGGAAA | -0.826 | -0.333 | -1.05 | -1.35 | -0.406 | -0.54 | -0.558 | -0.523 | -0.148 | 0.305 |
| TAGCCTAGGTCGGATCGGGCCAGTATACGCTATA | -0.693 | -0.327 | -0.89 | -0.506 | -1.19 | -0.228 | -0.533 | 0.382 | -0.683 | 0.204 |
